For nine compounds, outcome and Potency results are on record in PubChem BioAssay (NCATS).

Inconclusive results are not listed. Activity calls are given as the source filed them. The call rests on the fitted dose curve; in most records, active means well fitted curve in the direction sought with a large enough effect; inconclusive means small, poorly fitted or top-dose-only effect, or another doubt; inactive means no such curve, though single readings can be large; an effect the other way counts as inactive or inconclusive.

Experiment [1] has as its target Alpha-galactosidase A (Homo sapiens) (UniProt P06280). The experiment is described as follows: Counterscreen for Glucocerebrosidase Inhibitors: qHTS Assay for Human alpha-Galactosidase at pH 4.5 (AID 992). The conditions noted are these: purified enzyme, fluorogenic substrate; series mostly up to 76.9 µM. An outline of the steps:
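Fluorogenic 1536-well qHTS at pH 4.5 (citrate, Tween-20): 2 nM enzyme, 80 uM 4-MU-alpha-galactoside, 20 min room temperature, NaOH/glycine stop. Titration 0.7 nM to 77 uM, data normalized to no-enzyme and full-activity controls, Hill-fitted AC50.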
On the technique in general: A counterscreen serves to expose hits that act by an unwanted route or on another target.

Experiment [2] addresses alpha-glucosidase (Oryza sativa, rice) (UniProt Q653V4). The experiment is described as follows: Counterscreen for Glucocerebrosidase Inhibitors: qHTS Assay for Rice alpha-Glucosidase at pH 5.0 (AID 997). The conditions noted are these: rice alpha-glucosidase enzyme activity; series mostly up to 76.9 µM. The method in brief: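 Endpoint fluorogenic assay at pH 5.0: compounds (0.7 nM to 77 uM) titrated against 4 nM rice enzyme and 400 uM 4-MU-alpha-glucoside for 20 min at room temperature; NaOH/glycine stop, read ex 365/em 440 nm, Hill-fitted AC50.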

Experiment [3] addresses DNA repair nuclease/redox regulator APEX1 (Homo sapiens) (UniProt P27695). Kind of experiment: qHTS Validation Assay for Inhibitors of the Human Apurinic/apyrimidinic Endonuclease 1 (APE1) (AID 1705;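 further: TAMRA fluorescence gain over two minutes as APE1 cuts a quenched THF abasic duplex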). Conditions: purified APE1 endonuclease activity, fluorescence, titration; series mostly up to 57.1 µM. An outline of the steps: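 Substrate: 50 nM final fluorophore/quencher THF-abasic duplex. Enzyme preincubated with compounds 15 min, RT. Progress derived from fluorescence difference, third minus first kinetic read.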

Experiment [4] is described as follows: Counterscreen for APE1 Inhibitors: Fluorescent Dye Displacement Validation Assay (AID 1707). Conditions: fluorescent dye displacement from DNA; series mostly up to 57.1 µM. An outline of the steps:
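Counterscreen flags promiscuous DNA binders: compounds displacing ThO from duplex DNA (abasic THF site, 50 nM) reduce 540 nm emission (480 nm excitation). ThO 250 nM final; Tris-HCl pH 7.5 with NaCl, MgCl2 and Tween-20.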

Experiment [5] addresses Endonuclease 4 (Escherichia coli (strain K12)) (UniProt P0A6C1). The experiment is described as follows: Counterscreen for APE1 Inhibitors: qHTS Validation Assay for Inhibitors of Endonuclease IV (AID 1708). Conditions: E. coli endonuclease IV, DNA cleavage fluorescence; series mostly up to 57.1 µM. An outline of the steps: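 Enzyme (2 nM) + compound, 15 min RT; add 50 nM TAMRA/BHQ-2 THF-site dsDNA; kinetic read ex525/em598, 3 reads/60 s; activity = read 3 − read 1. Buffer Tris pH 7.5, 50 mM NaCl, 2 mM MgCl2, DTT, Tween-20.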

Experiment [6] can be described thus: qHTS for differential inhibitors of proliferation of Plasmodium falciparum line 7G8 (AID 1815).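 Further: parasite growth measured after three days of incubation.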 Further: potency means the concentration at half of the fitted maximal effect. The conditions noted are these: Plasmodium falciparum 7G8 proliferation inhibition; series mostly up to 28.7 µM.
A short description of experiment [7]: qHTS for differential inhibitors of proliferation of Plasmodium falciparum line GB4 (AID 1816).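 Further: parasite growth measured after 72 h incubation.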 Further: potency means the concentration at half of the fitted maximal effect. The conditions noted are these: Potency: Plasmodium falciparum GB4 proliferation inhibition; series mostly up to 28.7 µM.
Experiment [8] in a line: qHTS for differential inhibitors of proliferation of Plasmodium falciparum line 3D7 (AID 1876). Further: potency means the concentration at half of the fitted maximal effect. Conditions: P. falciparum 3D7 proliferation inhibition; series mostly up to 28.7 µM. (In general: qHTS replaces the single test concentration by a dilution series.)
A short description of experiment [9]: Cell Viability - LYMP2-012 (AID 982).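 Further: cellular ATP by luciferase luminescence where a drop means cytotoxicity; cells exposed to compound for one day before reading; nearly all actives have a fitted effect of over 55% in size.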 Further: potency means the concentration at half of the fitted maximal effect. Conditions: LYMP2-012 lymphoblastoid cell viability qHTS; series mostly up to 92.2 µM.
Experiment [10] in a line: Cell Viability - LYMP2-018 (AID 985).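 Further: compound exposure lasted 24 hr at 37 °C; nearly all actives have a fitted effect of over 50% in size.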 Further: potency means the concentration at half of the fitted maximal effect. Conditions: LYMP2-018 lymphoblastoid cells, viability (qHTS); series mostly up to 92.2 µM. The method in brief:
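Seed 2500 lymphoblastoid cells per well, incubate 5 hr at 37 C, add compound and incubate 24 hr at 37 C, add CellTiter-Glo, wait 30 min at room temperature, then read luminescence.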

Experiment [11] is described as follows: Cell Viability - LYMP2-020 (AID 986).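 Further: cells exposed to compound for 24 h at 37 °C; nearly all actives have a fitted effect of over 55% in size.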 Further: potency means the concentration at half of the fitted maximal effect. Conditions: series mostly up to 92.2 µM. An outline of the steps: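 Seed 2500 cells per well and incubate 5 hr at 37 C. Add compounds at a concentration series and incubate 24 hr at 37 C. Add CellTiter-Glo, wait 30 min at RT, read luminescence, and fit a Hill curve for AC50.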
The nature of experiment [12]: Cell Viability - LYMP2-022 (AID 987). Further: nearly all actives have a fitted effect of over 55% in size. Further: potency means the concentration at half of the fitted maximal effect. The conditions noted are these: LYMP2-022 lymphoblastoid cell viability; series mostly up to 92.2 µM. An outline of the steps:
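Cells were seeded at 2500 per well, rested 5 hr at 37 C, and treated with titrated compounds for 24 hr at 37 C. Cellular ATP was then quantified by luciferase luminescence, and AC50 values were derived from Hill-modelled concentration-response curves.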

Experiment [13] can be described thus: Cell Viability - LYMP2-024 (AID 988). Further: nearly all actives have a fitted effect of over 60% in size. Further: potency means the concentration at half of the fitted maximal effect. Conditions: LYMP2-024 lymphoblastoid cell viability; series mostly up to 92.2 µM. An outline of the steps:
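qHTS cytotoxicity, human lymphoblastoid line, complete medium; 24 h cpd treatment, 37 C; CellTiter-Glo ATP luminescence readout; tetraoctylammonium bromide positive control; AC50 via Hill fit.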

Experiment [14] can be described thus: Cell Viability - LYMP1-002 - Assay at 40 hr (AID 994). Further: nearly all actives have a fitted effect of over 60% in size. Further: potency means the concentration at half of the fitted maximal effect. Conditions: LYMP1-002 lymphoblastoid cell viability; series mostly up to 92.2 µM. An outline of the steps: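 Cells are plated at 2500 per well and rested 5 hr at 37 C. Compounds are added and incubated 40 hr at 37 C. CellTiter-Glo reagent is added for 30 min at room temperature before luminescence is read.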

A short description of experiment [15]: Cell Viability - LYMP2-014 (AID 983).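 Further: cells exposed to compound for 24 h at 37 °C; nearly all actives have a fitted effect of over 50% in size.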 Conditions: LYMP2-014 lymphoblastoid cells, viability qHTS; series mostly up to 92.2 µM. The method in brief:
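Cells are plated at 2500/well and left 5 hr at 37 C. Compounds are added across a concentration range and incubated 24 hr at 37 C in complete medium. CellTiter-Glo is added, and luminescence is read after 30 min at room temperature.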

Experiment [16] is described as follows: Cell Viability - LYMP2-016 (AID 984).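 Further: cells exposed to compound for 24 hours at 37 °C; nearly all actives have a fitted effect of over 55% in size.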 Conditions: LYMP2-016 lymphoblastoid cell viability, qHTS; series mostly up to 92.2 µM. An outline of the steps: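 Concentration-dependent ATP depletion measured in LYMP2-016 lymphoblastoid cells, 24 h, 37 C; luciferase-based luminescent detection; Hill-equation AC50.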
Experiment [17] is described as follows: Cell Viability - LYMP2-026 (AID 989).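 Further: cells exposed to compound for 24 h at 37 °C; nearly all actives have a fitted effect of over 50% in size.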 Conditions: LYMP2-026 lymphoblastoid cell viability, qHTS; series mostly up to 92.2 µM. An outline of the steps: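 Cells are seeded at 2500 per well and held 5 hr at 37 C. Compounds are added in concentration series for 24 hr, then CellTiter-Glo reagent is applied and luminescence read.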
Experiment [18] can be described thus: Cell Viability - LYMP1-002 - Assay at 24 hr (AID 993). The conditions noted are these: LYMP1-002 lymphoblastoid cells viability; series mostly up to 92.2 µM. An outline of the steps: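 Acute toxicity is measured as concentration-dependent loss of cellular ATP in a human lymphoblastoid line (Coriell LYMP1-002) after 24 h treatment in complete medium. ATP is quantified by luciferase luminescence and AC50 derived by Hill modelling.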

DNA repair nuclease/redox regulator APEX1 (Homo sapiens), sequence (P27695 whole entry, looked up): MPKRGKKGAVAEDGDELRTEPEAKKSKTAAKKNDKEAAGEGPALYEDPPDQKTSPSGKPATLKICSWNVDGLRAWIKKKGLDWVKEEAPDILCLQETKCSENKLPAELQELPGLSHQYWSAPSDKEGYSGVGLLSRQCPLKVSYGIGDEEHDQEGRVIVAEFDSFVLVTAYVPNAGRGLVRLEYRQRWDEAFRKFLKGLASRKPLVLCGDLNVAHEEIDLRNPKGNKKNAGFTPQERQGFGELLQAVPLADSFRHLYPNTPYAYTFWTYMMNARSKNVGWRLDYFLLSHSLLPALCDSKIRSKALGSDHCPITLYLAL
Alpha-galactosidase A (Homo sapiens), sequence (P06280 whole entry, looked up): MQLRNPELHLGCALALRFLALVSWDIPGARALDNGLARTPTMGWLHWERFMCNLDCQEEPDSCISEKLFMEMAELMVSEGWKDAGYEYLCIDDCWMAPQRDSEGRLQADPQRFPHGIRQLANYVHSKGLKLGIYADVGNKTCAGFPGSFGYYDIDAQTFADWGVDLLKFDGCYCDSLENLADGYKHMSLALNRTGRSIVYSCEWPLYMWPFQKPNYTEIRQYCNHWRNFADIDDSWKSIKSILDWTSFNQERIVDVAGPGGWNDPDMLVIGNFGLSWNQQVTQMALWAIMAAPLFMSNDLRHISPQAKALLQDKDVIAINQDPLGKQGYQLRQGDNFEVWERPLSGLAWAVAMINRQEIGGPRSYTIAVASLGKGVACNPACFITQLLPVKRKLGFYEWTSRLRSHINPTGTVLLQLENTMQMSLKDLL

Take `NCCCNCCSP(=O)(O)O`: the compound was classed as inactive in experiment [1], in [2] and in experiment [4]. Also, the Potency entry in [3], in [5], in [6], in experiment [7] and in [8] was “inactive” throughout.

For `CN(C)C(=O)Oc1ccc[n+](C)c1`, the compound was classed as inactive in experiment [1], in [2] and in experiment [4]. Moreover, the Potency entry in experiment [3], in experiment [6], in experiment [7] and in experiment [8] was “inactive” in each case.

For `Brc1c(NC2=NCCN2)ccc2nccnc12`, the compound was classed as inactive in experiment [1], in experiment [2] and in experiment [4]. Besides, in [3], the Potency result is “inactive”.

`Nc1ncn([C@@H]2O[C@H](CO)[C@@H](O)[C@H]2O)c(=O)n1`: the Potency in experiment [9] is 15.8 µM (active); in experiment [10] it was 7.94 µM (active); in experiment [11], 10 µM (active); in experiment [12], 15.8 µM (active); in [13], 15.8 µM (active); in experiment [14], 15.8 µM (active). Also, the call in experiment [1], in [2] and in experiment [4] was inactive. Also, the Potency entry in experiment [3], in experiment [5], in [6], in experiment [7] and in experiment [8] was “inactive” in each case.

For `NC(=Nc1ccccc1)Nc1ccccc1`, the Potency result in experiment [9], in experiment [10], in experiment [11], in experiment [12], in experiment [13] and in [14] was “inactive” each time. Moreover, the result in experiment [15], in [16], in [17] and in experiment [18] was inactive.

Regarding `C[C@H](CS)C(=O)N1CCC[C@H]1C(=O)O`, the call in experiment [1], in [2] and in experiment [4] was inactive. Further, the Potency entry in experiment [3], in [6], in experiment [7] and in [8] was “inactive” each time.

Consider `COCC(=O)O[C@]1(CCN(C)CCCc2nc3ccccc3[nH]2)CCc2cc(F)ccc2[C@@H]1C(C)C`, for which the compound was called inactive in [1], in experiment [2] and in [4]. In [3], the Potency result was “inactive”. Moreover, the Potency in [6] is 2.24 µM (active); in experiment [7], 0.141 µM (active); in experiment [8], 3.16 µM (active).

Take `OCCN1CCN(CC/C=C2/c3ccccc3Sc3ccc(C(F)(F)F)cc32)CC1`: the Potency entry in [3] was “inactive”. In experiment [4], the outcome was inactive. Further, the Potency in [6] was 2.51 µM (active); in experiment [7], 2.24 µM (active); in [8], 2.51 µM (active).

On to `C[n+]1cc2c3c(ccc2c2ccc4cc5c(cc4c21)OCO5)OCO3`, for which the compound was classed as inactive in experiment [1] and in experiment [2]. Moreover, in experiment [3], the Potency entry was “inactive”. In addition, the results for the Potency in [6], in [7] and in experiment [8] were 4.47 µM (active), 2.82 µM (active) and 2.82 µM (active), respectively.
